Hits are enriched below; roughly 2.4% of the tested compounds scored in any of these assays.
WRN inhibitor – inhibitors of human WRN helicase; Q14191; 0.46% of 360,000 active; WRN helicase unwinding, fluorescent forked duplex, kinetic; Potency, µM (titrated, usually from 114 µM), for inactives: top-dose activity change, negative = inhibition, actives largely listed as inhibitors; note: % is set by controls: 0 for no effect and ±100 for the full control effect; nearly all actives have a fitted effect of over 55% in size
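Kinetic fluorescence helicase assay: unwinding of a quenched forked DNA duplex (100 nM final) with 2 mM ATP final raises red fluorescence (525/598 nm). Compounds sat 15 min at room temperature with 20 nM WRN beforehand.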
POLK inh – DNA polymerase kappa (human) inhibition; 0.53% of 400,000 active; purified Pol kappa, fluorescent DNA synthesis assay, 10 min; AID 588579; Potency, µM (top dose mostly 107 µM), without a hit: at the top dose activity, negative = inhibition, actives largely listed as inhibitors; note: % is set by controls: 0 for no effect and ±100 for the full control effect
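Kinetic fluorescence screen: compound preincubated 15 min RT with 10 nM enzyme; 50 nM substrate (final) initiates; reads at 0/10 min.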
FEN1 inh – human FEN1 inhibition. P39748. Recombinant FEN1 flap cleavage, fluorescence, 15 min. Potency, µM (series often up to 114 µM), inactives show at the highest dose activity change, negative = inhibition, hits mostly inhibitors. 0.35% of 390,000 active. AID 588795; note: % is set by controls: 0 for no effect and ±100 for the full control effect; nearly all actives have a fitted effect of over 65% in size
Target sequence (P39748 whole entry, looked up): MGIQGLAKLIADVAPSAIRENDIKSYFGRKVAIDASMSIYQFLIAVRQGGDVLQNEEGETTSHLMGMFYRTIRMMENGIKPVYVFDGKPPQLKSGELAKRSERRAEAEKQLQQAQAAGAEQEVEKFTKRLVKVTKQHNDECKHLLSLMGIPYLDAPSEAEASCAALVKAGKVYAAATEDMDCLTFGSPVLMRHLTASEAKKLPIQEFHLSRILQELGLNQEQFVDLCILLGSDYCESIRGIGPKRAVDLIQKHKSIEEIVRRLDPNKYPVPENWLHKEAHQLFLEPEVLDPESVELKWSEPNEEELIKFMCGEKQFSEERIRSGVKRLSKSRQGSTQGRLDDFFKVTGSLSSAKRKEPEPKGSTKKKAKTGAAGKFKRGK
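Recombinant FEN1 (10 nM) was preincubated with pin-transferred compounds for 15 min at room temperature, then flap DNA substrate (50 nM final) was added. Plates were read at 0 and 15 min, and normalized concentration–response data were fitted to a four-parameter Hill equation.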
Pol beta inh – blocks human DNA polymerase beta activity; P06746; Pol beta primer extension/strand displacement, fluorescence kinetic; Potency, µM (doses to about 114 µM), inactives show top-dose activity change, negative = inhibition, actives largely listed as inhibitors; 1.3% of 340,000 active; AID 485314; note: % is set by controls: 0 for no effect and ±100 for the full control effect
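Kinetic readout of DNA synthesis with strand displacement by Pol beta. Compound and 10 nM enzyme sit 15 min at room temperature; 50 nM substrate starts the reaction, read immediately and at 10 min.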
Pol iota inh – DNA polymerase iota (human) inhibition | Potency, µM (top dose mostly 115 µM), for the others: at the top dose activity, negative = inhibition, actives largely listed as inhibitors | 1% of 390,000 active | Q9UNA4 | Pol iota fluorescent replication assay, 10 min | AID 588590
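Pol iota at 10 nM preincubated 15 min with compounds at room temperature; reaction started with fluorescent substrate, 50 nM final. Fluorescence read kinetically at 0 and 10 min; buffer-only wells as negative control.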
Pol eta inh – blocks human DNA polymerase eta activity; Q9Y253; recombinant Pol eta, fluorescent DNA replication assay; Potency, µM (top dose mostly 114 µM), for inactives: at the highest dose activity change, negative = inhibition, actives largely listed as inhibitors; 1.2% of 390,000 active; note: % is set by controls: 0 for no effect and ±100 for the full control effect
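Pol eta at 10 nM preincubated with compounds 15 min at room temperature; reaction started with fluorescent substrate (50 nM final) and read kinetically at 0 and 10 min.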
Active calls of the source: *; ? = inconclusive; . = no result given; ! = not active in a repeat; [ ] = remark or other dose. Calls come from the whole dose curve; as a rule, active = well fitted curve in the direction sought with a large enough effect; inconclusive = small, poorly fitted or top-dose-only effect, or another doubt; inactive = no such curve, though single readings can be large; an effect the other way counts as inactive or inconclusive. Potency is the fitted concentration of half-maximal effect.

SMILES	WRN inhibitor	POLK inh	FEN1 inh	Pol beta inh	Pol iota inh	Pol eta inh
Cc1ccc(OCCCCn2nnc3sc4c(c3c2=O)CCCC4)cc1	.	-9%	2%	-2%	6%	.
Cc1ccc(NC(=O)c2c(C(=O)Nc3ccccc3)sc3nc(C)cc(=O)n23)c(C)c1	.	0%	4%	1%	7%	-14%
CCOC(=O)c1ccc2c(c1)C1C=CCC1C(C(=O)O)N2 (configuration not stated)	.	.	.	4µM*	.	.
Cc1cc(C(=O)Nc2sc3c(c2C#N)CCC3)no1	-2%[11.6 µM]	-42%	8%	?	?	79µM*
Cc1cccc(Oc2cc([N+](=O)[O-])cc3c2C(=O)Nc2ccccc2O3)c1	16%	-17%	-5%	?	79µM*	?
Cc1ccc2oc(C(=O)Nc3ccc(S(=O)(=O)N(C)c4ccccc4)cc3)cc(=O)c2c1	.	-19%	20%	4%	1%	-4%
O=S(=O)(N1CCN(c2nc(-c3cccs3)nc3ccccc23)CC1)C(F)(F)F	.	-5%	-22%	.	-8%	.
CNC[C@H](O)c1ccc(O)c(O)c1	.	7.1µM*!	.	-7%[57.1 µM]	?	0%[57.1 µM]
CC(=O)c1cccc(NC(=O)C(C)Sc2nnc3ccccn23)c1 (configuration not stated)	2%	.	.	.	.	-5%
COc1cc(OC)cc(C(=O)NCC(=O)OCC(=O)NCc2ccco2)c1	?	?	0%	.	79µM*	?
CCOC(=O)Cc1nnc(NC(=O)CSc2nnc3c4ccccc4n(C)c3n2)s1	?	?	?	45µM*	5µM*	-6%
COC1=C/C(=C/c2c(N)n3nc(CC(=O)N4CCCCC4)sc3nc2=O)C=CC1=O	-1%	?	-23%	-2%	?	50µM*
C=CCn1c(N)c(C(=O)NCc2ccco2)sc1=S	3%	-12%	-10%	-7%	-8%[58.9 µM]	-15%
CC(=O)c1cccc(NC(=O)Cn2c(=O)oc3cc(S(=O)(=O)N4CCCC4)ccc32)c1	-2%	-20%	2%	32µM*!	?	0%
O=C(CN(c1ccccc1)S(=O)(=O)c1ccccc1)NCCSCc1ccco1	-12%[11.6 µM]	79µM*	-19%	56µM*	?	?
CCc1nnc(NC(=O)c2ccc(Cl)c(S(=O)(=O)N3CCc4ccccc43)c2)s1	-19%	-24%	-2%	20µM*	?	?
COc1cc(-c2cnc3c(NC=O)cc(-c4cccc(C(=O)NCCN(C)C)c4)cn23)cc(OC)c1OC	20µM*	.	.	.	.	.
Cc1ccccc1Nc1cc(C(=O)NCc2cccs2)c2ccccc2n1	.	-12%	-3%	26%	8%	-17%
CCc1ccc(NC(=O)CSc2nc(C)cs2)cc1	0%	.	.	.	.	-9%
C=CCN=c1scc(C)n1/N=C/c1ccc(O)c(O)c1	2%	?	13%	2.5µM*	?	-6%
Cc1cc2nc(C(C)(C)C)c(Cc3ccsc3)n2c(C)c1Br	-5%	.	.	.	.	.
Cc1nnc(SCC(=O)NC(=O)NCc2ccco2)s1	-9%	-8%	-5%	-12%	-4%	-1%
CCn1c(=O)cc(SCC(=O)N2CCN(c3cc(C)ccc3C)CC2)c2ccccc21	.	-6%	-17%	9%	14%	-27%
O=C1Nc2ccccc2/C1=C/c1cnc(-c2ccccc2)[nH]1	?	-30%	9%	22µM*	?	-30%
Nc1ccc(O)c(C(=O)O)c1	.	1.1µM*	.	.	.	.
SMILES	WRN inhibitor	POLK inh	FEN1 inh	Pol beta inh	Pol iota inh	Pol eta inh
COc1cc(/C=C2\SC(=S)N(C(C(=O)O)c3ccccc3)C2=O)cc(OC)c1OC (configuration not stated)	-15%	-6%	-13%	0%	?	12%
O=C1CC(c2ccco2)Sc2nc3ccccc3n21 (configuration not stated)	?	50µM*	-12%	-2%	20µM*	7%
CCCCN(CCCC)c1ccc(C(=O)c2ccccc2C(=O)O)c(O)c1	-9%	-6%	8%	89µM*	-43%	-2%
CC(=O)Nc1ccc(NC(=O)CSc2cn(CC(=O)N3CCOCC3)c3ccccc23)cc1	-6%	1%	4%	100µM*	0%	-5%
Cc1ccc(NC(=O)CN2CCN(C(=O)c3ccco3)CC2)cc1	-3%	4%	4%	-4%	25%	-7%
CC(/C=N/Nc1ccc2nncn2n1)=C\c1ccccc1	-4%[11.6 µM]	-5%	?	?	-4%	79µM*
O=C(CSc1ccccc1)Nc1ccc(C(=O)Nc2ccc(O)cc2)cc1	-7%	-10%	-12%	79µM*	-19%	-3%
CCOC(=O)CCC(=O)O[C@H]1C(O[C@@H]2C(C)[C@H](O[C@H]3C[C@@](C)(OC)C(O)C(C)O3)C(C)C(=O)OC(CC)[C@@](C)(O)C(O)[C@H](C)C(=O)C(C)C[C@]2(C)O)OC(C)CC1N(C)C (some centres not stated)	.	-6%[60.1 µM]	.	.	.	.
CN(C)S(=O)(=O)c1cccc(-c2nn(-c3ccccc3)cc2/C=C(\C#N)c2nc3ccccc3[nH]2)c1	-17%	-19%	-1%	-11%	30%	-18%
O=C(O)CN1C(=O)/C(=C\c2ccccc2OCc2ccc(Cl)cc2)SC1=S	-31%	-20%	?	?	45%	79µM*
Cc1ccc(NC(=O)c2ccc3c(c2)NC(=O)c2ccccc2S3)c(Cl)c1	.	9%	5%	?	79µM*	-25%
Cc1cccc(NC(=O)CSc2nnc(-c3ccco3)c(-c3ccco3)n2)c1	32µM*	79µM*	-25%	25µM*	?	40µM*
O=C(CCCN1C(=O)/C(=C/c2ccccc2)SC1=S)Nc1ccccc1O	-3%	-4%	3%	1%	-6%	3%
COc1ccc2[nH]c(C(=O)N/N=C/c3ccc(O)cc3O)cc2c1	-27%	?	?	?	-30%	?
Cc1ccc2c(=O)c(C(=O)c3ccc(F)cc3)cn(CC(=O)NCc3ccco3)c2n1	-7%	?	-10%	?	?	?
CCN(CC)CCn1c2ccccc2c2cnc(N=CN(C)C)c(C#N)c21	-8%	-33%	35µM*	20µM*	?	?
COCCCNc1nc(N)c([N+](=O)[O-])c(Nc2cc(OC)ccc2OC)n1	-4%	-11%	-3%	3%	52%	6%
CCc1ccc(NC(=O)N(CCN2CCOCC2)Cc2ccc3c(c2)CCCN3CC)cc1	-13%	-3%	-5%	-11%	-5%	-20%

Screens as filed in PubChem.
